# An excerpt weighted towards active compounds, which were near 2.2% of everything screened.
# Ba/F3 V617F tox – reduce viability of Ba/F3 cells dependent on JAK2V617F; actives 1.1% (n = 220,000); AID 1446; inhibition, % at 5.6 µM; Ba/F3 EpoR-JAK2V617F viability, ATP luminescence;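 active = inhibition above the campaign mean plus 3 SD over all tested compounds, cut at about 24% in these data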;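 also: cytokine-independent growth of Ba/F3 cells driven by EpoR plus mutant JAK2; 0% = DMSO-treated cells and 100% = JAK inhibitor I control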
# aSyn UTR inh – 5' untranslated region of α-synuclein, MLPCN primary screen. alpha-synuclein 5'UTR reporter, inhibitor activity. inhibition, % (tested at 7.5 µM). actives 0.82% (n = 300,000); in the data active = inhibition above about 60%;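 also: H4 neuroglioblastoma cells stably carrying SNCA 5'UTR luciferase fusion; 0% = DMSO wells and 100% = positive control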
# IEC-6 cytotox – kills IEC-6 intestinal cells in KLF5 counter-screen. actives 0.78% (n = 290,000). AID 1825. IEC-6 cytotoxicity, luminescence viability. inhibition, % at 5 µM;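 also: 0% = plate median of test compound wells and 100% = cytotoxic reference compound wells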
# BaF3 tox – counter-screen for JAK2V617F inhibitors: parental Ba/F3 viability inhibitors; CellTiter-Glo ATP luminescence; inhibition, % at 5.6 µM; actives 1.1% (n = 220,000); AID 1486;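 active = inhibition above a per-campaign cutoff, the mean inhibition of all tested compounds plus 3 SD, cut at about 27% in these data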;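 also: 0% = DMSO wells and 100% = JAK Inhibitor I control wells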
# KLF5 inh – inhibitors of KLF5 expression | DLD-1 KLF5 promoter-luciferase reporter, luminescence | inhibition, % at 5 µM | actives 0.23% (n = 290,000);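 active = inhibition above a per-plate limit of that plate's mean compound inhibition plus 3 SD, cut at about 60% in these data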;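 also: 0% = DMSO wells and 100% = LY294002 at 200 µM; higher means less KLF5 promoter-driven luciferase light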
# APP transl inh – APP translation inhibition | actives 0.82% (n = 190,000) | AID 1285 | inhibition, % at 2 µM | SH-SY5Y APP 5'UTR-luciferase reporter, luminescence;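 active = inhibition above a set limit, derived from the sample mean plus 3 SD, cut at about 45% in these data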
# IEC-6 tox confirm – IEC-6 cytotoxicity, confirmation assay | inhibition, % at 5 µM | AID 1907 | IEC-6 rat intestinal epithelial viability, luminescence | actives 63% (n = 1,900) | shares compounds with IEC-6 cytotox;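 also: 0% = vehicle and 100% = reference cytotoxic drug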
# Numbers without * were called inactive; ? = inconclusive; / = no result shown. Rule as the data show it, unless noted: active = inhibition above about 22%; inactive = the rest.
SMILES,Ba/F3 V617F tox,aSyn UTR inh,IEC-6 cytotox,BaF3 tox,KLF5 inh,APP transl inh,IEC-6 tox confirm
CN(C)CCCN(Cc1cc2cc3c(cc2[nH]c1=O)OCO3)C(=S)Nc1ccccc1,4,-51,1,7,3,-1,/
Cc1ccc(NC(=O)N2CCCCC2)cc1[N+](=O)[O-],2,-29,1,0,-37,/,/
CCN1CCN(CCC(=O)Nc2ccc(F)c(F)c2)CC1,/,-3,2,/,-35,/,/
O=C(c1cc(NC(=O)C23CC4CC(CC(C4)C2)C3)cc(NC(=O)C23CC4CC(CC(C4)C2)C3)c1)N1CCCCC1,0,55,37*,3,5,-5,30*
CC(C)NCC(O)Cn1c2c(c3ccccc31)CCc1c-2cnn1-c1ccccc1 (configuration not stated),88*,108*,75*,79*,22,87*,73*
CC(C)(C)NC(=O)C(=O)NCc1ccccn1,-1,-27,-2,2,-18,-8,/
Cc1ccccc1N1C(S)=C(C#N)C(=O)NC12CCCCC2,5,11,3,7,-22,-12,/
Cc1cnc(C(=O)Nc2cccc3cccnc23)cn1,90*,-25,91*,34*,-1,74*,18
CCOC(=O)COc1coc(CN2CCN(c3ccc(F)cc3)CC2)cc1=O,/,10,-2,/,-4,/,/
COc1cccc(-c2nnc(-c3ccccc3[N+](=O)[O-])o2)c1,-3,-136,6,3,-83,/,/
Cc1ccc2c(CN(C)Cc3cccc(F)c3)cc(=O)oc2c1,/,-124,14,/,-103,/,/
Cc1cc(=O)oc2c(C)c3occc3cc12,/,-7,-2,/,-22,/,/
Cc1cccn2c(=O)c3cc(C(=O)NCc4ccco4)c(=N)n(CCc4ccccc4)c3nc12,1,/,-12,-4,-16,/,/
O=C(Nc1ccc(Cl)cn1)c1cccc(F)c1,18,-204,23*,18,-56,-54,33*
O=C(Nc1ccccc1SCC1CSc2nc3ccccc3c(=O)n21)c1cccc(Cl)c1 (configuration not stated),3,-55,69*,5,30,-1,42*
CSc1nnc2c3ccccc3n(CCc3ccccc3)c2n1,-1,14,46*,2,-39,22,42*
CCc1ccc(C(=O)C(C)OC(=O)Cc2n[nH]c(=O)c3ccccc23)cc1 (configuration not stated),/,-44,25*,/,16,/,9
CCC1=C/C(=C/c2sc3ccccc3[n+]2CC)CC(C)(C)C1,2,-42,-8,15,-1,-17,/
O=C(c1ccc(Br)s1)N1CCN(c2ccccn2)CC1,/,-17,-7,/,-25,/,/
CC(C)c1c(C(=O)N/N=C/c2ccc3c(c2)OCO3)nnn1-c1nonc1N,/,-34,-1,/,-40,/,/
CCOC(=O)c1sc(Nc2nc(OC)cc(OC)n2)nc1C,5,-37,10,6,-17,1,/
COC(=O)C1CN(C(=O)C(C)Oc2cccc(C)c2C)c2ccccc2O1 (configuration not stated),/,3,5,/,-38,/,/
CCn1ccnc1CNC(=O)c1ccc(OC2CCN(C(=O)COC)CC2)cc1,/,-20,0,/,-29,/,/
Cc1ccccc1C(=O)N1CCN(c2ccc(NC(=O)c3ccc([N+](=O)[O-])o3)cc2)CC1,/,-168,98*,/,49,/,35*
O=C1c2ccccc2C(=O)N1c1cccc2cccnc12,3,10,44*,10,-23,-10,9
SMILES,Ba/F3 V617F tox,aSyn UTR inh,IEC-6 cytotox,BaF3 tox,KLF5 inh,APP transl inh,IEC-6 tox confirm
CC1CCCCN1S(=O)(=O)c1cccc2nonc12 (configuration not stated),/,11,2,/,-19,/,/
COc1cc(OC)cc(C(=O)Oc2c(CN3CCOCC3)cc(Cl)c3cccnc23)c1,-2,92*,80*,-5,23,/,-7
Cc1cccc(OCC(=O)NCC(=O)N/N=C/c2cc(Br)cc(Br)c2O)c1,/,29,30*,/,35,/,18
CCOC(=O)c1cc(NC(=O)CN2CCCC2)cc(C(=O)OCC)c1,/,6,-1,/,-12,/,/
CCOc1ccc(-n2c(-c3ccc(Br)cc3)c[n+]3c2CCCCC3)cc1,96*,-7,29*,79*,21,1,21
CCC1CCCCN1C(=O)c1cc(COc2ccc3ncccc3c2)on1 (configuration not stated),68*,-14,23*,68*,0,12,15
O=C(c1ccco1)N1CCN(Cc2cccc3ccccc23)CC1,/,17,26*,/,6,/,16
N=C1S/C(=C\c2ccc(-c3cccc(Cl)c3)o2)C(=O)N1c1nccs1,0,53,4,6,-31,36,/
CC(=O)Nc1ccc(/C(C)=N\NC(=O)c2ccc(-c3ccccc3)cc2)cc1,88*,96*,26*,82*,-56,0,-6
CC1CC(C)C[N+](=C2C=C(N3CCCC3)CC(C)(C)C2)C1 (configuration not stated),92*,-14,35*,72*,9,7,23*
Nc1ccc(C(=O)N/N=C/c2cn(Cc3ccccc3)c3ccccc23)cc1,/,57,6,/,-33,/,/
Cc1[nH]nc(Nc2ccc(Br)cc2)c1[N+](=O)[O-],1,-164,35*,5,-137,/,18
COc1cc(C(=S)N2CCN(c3cccc(Cl)c3)CC2)ccc1O,3,5,28*,9,9,6,14
O=C(NNc1ccccc1F)c1ccccc1,11,3,26*,-7,-2,/,-9
OCC[n+]1ccc(/C=C/c2c[nH]c3ccccc23)cc1,90*,-12,56*,84*,6,16,5
O=C1NC(=Nc2ccccc2)SC1Cc1cccc(Cl)c1Cl (configuration not stated),0,5,0,6,-21,6,/
C/C(=N/Nc1ccc([N+](=O)[O-])cc1)c1c[nH]c2ccccc12,/,-171,24*,/,-20,/,22*
Cc1ccc(C(=O)N2CCN(S(=O)(=O)c3ccc(Br)cc3)CC2)o1,/,-13,-5,/,3,/,/
Cc1cccc2cc(C#N)c(SCC(=O)NNC(=O)Cc3ccccc3)nc12,1,9,3,4,-38,2,/
O=C(NCc1ccccc1)c1nc(S(=O)(=O)Cc2ccccc2)ncc1Cl,/,51,52*,/,19,/,24*
Nc1nnc(SCCCOc2ccc(F)cc2)s1,/,-6,1,/,-8,/,/
COCCn1c(=S)[nH]c2cc(C(=O)N3CCN(c4ccccc4OC)CC3)ccc2c1=O,-1,/,7,2,-5,8,/
COc1ccccc1-n1cnc2cc(NCc3ccco3)ccc21,74*,?,80*,78*,56,94*,56*
Cc1cc(C)n(-c2nc3ccccc3c(=O)n2OCC(=O)OCc2ccccc2)n1,-1,62*,58*,4,8,51*,30*
CCOc1ccc(Nc2c3ccccc3nc3ccccc23)cc1,76*,-94,72*,68*,40,/,44*
COCCNC(=O)c1cccc2c1-c1ccccc1C2=O,/,-3,-2,/,-25,/,/
COc1cc(NC(=O)c2noc(C)c2[N+](=O)[O-])c(OC)cc1Cl,/,-9,64*,/,-47,/,17
CCc1ccc(OCC(=O)NNC(=S)NC(=O)C2CC2)c(Br)c1,/,/,30*,/,14,/,11
COc1cc2c(c(OC)c1OC)-c1ccc(NC(=O)c3ccc(F)cc3)c(=O)cc1[C@@H](NC(C)=O)CC2,/,-26,26*,/,18,/,53*

# Screens deposited in PubChem BioAssay by several laboratories.
